Bioassay records deposited in PubChem by The Scripps Research Institute Molecular Screening Center.
hcDAF-12 act – H. contortus DAF-12 nuclear receptor activators, primary screen, cell-based, luminescence, HEK293, lit1-tk-luc reporter; HEK293 hcDAF-12 lit1-tk-luc reporter; 0% DMSO, 100% Δ7-dafachronic acid; AID 652067, 2013; activation, % at 6.8 µM; 370,000 compounds, 1.4% hits;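 active = activation above the mean of all tested compounds plus 3 SD, cut at about 5.5% in these data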
hgDAF12 agonist – H. glycines DAF-12 receptor agonists, primary screen, cell-based, luminescence, HEK293, GAL4 fusion, UAS-luciferase | activation, % at 6.8 µM | HEK293 GAL4-hgDAF12 UAS-luciferase reporter, agonist luminescence; normalized to butyrate control | 370,000 compounds, 1.8% hits;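 active = activation above a cutoff set at the mean of all screened compounds plus 3 SD, cut at about 10% in these data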
DAX1 inh-1 – DAX1 (NR0B1) inhibitors, primary screen, cell-based, HEK293, Gal4-DAX1, luciferase luminescence | Nuclear receptor subfamily 0 group B member 1 (Homo sapiens), P51843 | HEK293 Gal4-DAX1 luciferase reporter | inhibition, % at 6.75 µM | 340,000 compounds, 0.99% hits | AID 504766, 2011;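 active = inhibition above the mean over all tested compounds plus 3 SD, cut at about 4.2% in these data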;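 also: inhibition shows as a rise in luminescence from relieved DAX1 repression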
ssDAF-12 act – S. stercoralis DAF-12 nuclear receptor activators, primary screen, cell-based, luminescence, HEK293, GRIP1 co-expression, lit1-tk-luc | HEK293 ssDAF-12/GRIP1 lit1-tk-luc reporter; % of 3 µM dafachronic acid response | activation, % at 6.8 µM | 370,000 compounds, 1% hits;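 active = activation above the mean over all tested compounds plus 3 SD, cut at about 0.9% in these data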
DAX1 inh-2 – DAX1 (NR0B1) inhibitors on StAR promoter, primary screen, cell-based, luminescence, SF-1 (NR5A1), full-length DAX-1; 370,000 compounds, 1.1% hits; AID 652010, 2013; HEK293T StAR-luciferase reporter, SF-1/DAX-1 repression relief; inhibition, % at 6.8 µM;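 active = inhibition above the mean over all tested compounds plus 3 SD, cut at about 3.6% in these data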;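 also: higher inhibition means more luminescence from relief of DAX-1 repression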
SMARCA2 activ – SMARCA2 (BRM) function activators, primary screen, cell-based, luminescence, high throughput; 370,000 compounds, 1% hits; MG213 cells, MMTV-luciferase reporter, dexamethasone, overnight; activation, % at 9.1 µM; in the data active = activation above about 7.8%
DAX1 inh confirm – DAX1 (NR0B1) inhibitors relieving SF-1 repression, confirmation, cell-based, luminescence, HEK293T, full-length DAX-1, SF-1 activated StAR promoter. shares compounds with DAX1 inh-2. inhibition, % at 6.8 µM. HEK293T StAR-promoter luciferase reporter, SF-1/DAX-1 repression. 2,400 compounds, 87% hits;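 active = inhibition above the average of every tested compound plus 3 SD, cut at about 3.8% in these data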
Target sequence (P51843 whole entry, looked up): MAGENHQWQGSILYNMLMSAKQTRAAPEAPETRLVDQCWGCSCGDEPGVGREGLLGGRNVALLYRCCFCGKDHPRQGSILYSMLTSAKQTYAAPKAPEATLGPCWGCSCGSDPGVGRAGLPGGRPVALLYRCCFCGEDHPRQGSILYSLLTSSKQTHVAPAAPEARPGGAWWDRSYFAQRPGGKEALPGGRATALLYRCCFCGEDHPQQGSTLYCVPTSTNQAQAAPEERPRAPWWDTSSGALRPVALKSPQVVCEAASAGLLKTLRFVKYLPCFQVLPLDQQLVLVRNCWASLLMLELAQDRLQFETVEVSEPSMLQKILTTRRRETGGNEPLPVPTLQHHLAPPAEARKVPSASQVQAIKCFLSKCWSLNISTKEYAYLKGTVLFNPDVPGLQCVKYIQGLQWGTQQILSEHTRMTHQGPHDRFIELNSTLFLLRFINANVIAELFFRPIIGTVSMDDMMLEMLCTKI
SF1 AF2mut Luc – StAR reporter signal changes without DAX1, counter-screen for DAX1 inhibitor project, cell-based, luminescence, AF-2 mutant SF-1, transactivation. inhibition, % at 6.8 µM. HEK293 StAR-luciferase, SF-1 AF2 mutant. shares compounds with DAX1 inh-2. AID 652136, 2013. 2,400 compounds, 78% hits;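 active = inhibition above the mean of all tested compounds plus 3 SD, cut at about 3% in these data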
Large screens that a line does not name were inactive (follow-up assays come after a bar, where shown). Sampled rows, rich in hits. Any-hit rate of the full collection: about 4.8%.

CC(=O)c1cc(F)ccc1OCC(=O)Nc1ccc2c(c1)OCO2	hgDAF12 agonist 10.7, ssDAF-12 act 1.0, DAX1 inh-2 10.8 | DAX1 inh confirm 12.0 | SF1 AF2mut Luc 6.3
CCOc1ccc2nc(NC(=O)CSc3ccc(Cl)cc3)sc2c1	none
CC1OC(Nc2ccc(N=Nc3ccccc3)cc2)C(O)C(O)C1O (configuration not stated)	none
C[C@]12c3[nH]c4ccccc4c3CCN1C(=O)C(CC(=O)NCC13CC4CC(CC(C4)C1)C3)C[C@@H]2C(=O)N1CCOCC1 (some centres not stated)	none
CC1CCN(C(=O)c2ccc(S(=O)(=O)N3CCCCCC3)cc2)CC1	none
CN1CCS/C1=C\C=C1/SC(=S)N(CC(=O)O)C1=O	none
O=C(NC1CCCCC1)c1ccc(-c2cccc([N+](=O)[O-])c2)o1	DAX1 inh-2 7.9 | DAX1 inh confirm 11 | SF1 AF2mut Luc 4.1
CC(=O)Nc1ccc(NC(=O)CN2C(=O)COc3ccc(S(=O)(=O)N4CCOCC4)cc32)cc1	none
CC(C)=CCC1=C(OCC(=O)O)C(=O)c2ccccc2C1=O	none
Cc1cc(/C=N/NC(=O)c2cccs2)c(C)n1-c1ccccc1	none
O=C(COc1ccccc1Br)NC(=O)NC1CCCC1	DAX1 inh-2 4.9 | DAX1 inh confirm 7.3 | SF1 AF2mut Luc 4.3
Cc1nn(-c2ccccc2)c(C)c1C(=O)OCC(=O)Nc1ccccc1F	DAX1 inh-2 7.4 | DAX1 inh confirm 7.0 | SF1 AF2mut Luc 3.6
O=C(C[n+]1ccc(C(=O)N/N=C/c2ccc(O)cc2)cc1)c1ccccc1	none
CC[C@@H](C)[C@H](C(CC(=O)N1CCCC1[C@@H](OC)[C@H](C)C(=O)N[C@H](Cc1ccccc1)c1nccs1)OC)N(C)C(=O)[C@H](NC(=O)[C@@H](C(C)C)N(C)C)C(C)C (some centres not stated)	DAX1 inh-2 7.7 | DAX1 inh confirm 29.8 | SF1 AF2mut Luc inactive
O=C(Nc1nnc(C2CC2)s1)c1cc2ccccc2o1	hgDAF12 agonist 13.0, DAX1 inh-2 6.1 | DAX1 inh confirm 7.3 | SF1 AF2mut Luc 4.8
COc1ccc(C(=O)NCc2ccccc2OC)c(OC)c1	none
O=C(Nc1ccc(CSc2ccccc2)cc1)c1ccco1	hgDAF12 agonist 12.7, DAX1 inh-2 5.5 | DAX1 inh confirm 8.4 | SF1 AF2mut Luc 5.5
O=C(Nc1ccc2ccccc2c1)c1cnccn1	hcDAF-12 act 6.4, hgDAF12 agonist 11, DAX1 inh-2 5.5 | DAX1 inh confirm 14 | SF1 AF2mut Luc 7.9
Nc1cccc2cc(-c3ccccc3)oc12	DAX1 inh-2 5.3 | DAX1 inh confirm 6.5 | SF1 AF2mut Luc 5.6
NC(=Nc1cccc(F)c1)NC(=O)OCc1ccccc1	DAX1 inh-2 5.2 (no result: DAX1 inh-1) | DAX1 inh confirm 5.2 | SF1 AF2mut Luc 3.6
O=C(CN1CCC(N2CCCCC2)CC1)N1CCCc2ccccc21	none
CC(C)(C)c1ccc(S(=O)(=O)N2CCCC2C(=O)NC2=NCCS2)cc1 (configuration not stated)	none
COc1ccccc1Nc1ccc(C(=O)NCc2cccs2)cn1	none
CNc1nnc(SCC(=O)c2cc(C)n(C3CC3)c2C)s1	DAX1 inh-2 5.0 | DAX1 inh confirm 6.7 | SF1 AF2mut Luc inactive
CCOC(=O)c1sc(NC(=O)CN2CCCC2)c(C(=O)OCC)c1C	none
CC(C)c1ccc(/C=N/Nc2ccc(C(=O)O)cc2)cc1	none
COc1cc(NC(=O)c2cc3ccccc3cc2O)c(OC)cc1Cl	none
CC(=O)c1c(C)[nH]c(C(=O)Nc2ccc(C)c(C)c2)c1C	DAX1 inh-2 4.6 | DAX1 inh confirm 10 | SF1 AF2mut Luc 7.4
CC(Sc1ccccc1F)C(=O)Nc1ccc2c(c1)OCCO2 (configuration not stated)	ssDAF-12 act 0.9, DAX1 inh-2 4.9 | DAX1 inh confirm 6.5 | SF1 AF2mut Luc 4.0
CC(=O)Nc1nc2cc3c(cc2s1)OCCO3	hgDAF12 agonist 10.5, ssDAF-12 act 1.3, DAX1 inh-2 5.8 | DAX1 inh confirm 11.5 | SF1 AF2mut Luc 6.0
Cc1ccc(-c2ccc(C(=O)NCc3ccccc3)o2)c2ccccc12	none
Cc1coc(C)c1C(=O)Nc1ccc2ccccc2c1	ssDAF-12 act 0.9, DAX1 inh-2 7.4 | DAX1 inh confirm 6.0 | SF1 AF2mut Luc 3.8
COc1ccc(C(CNC(=O)c2cc3c(s2)CCC(C)C3)N2CCCC2)cc1 (configuration not stated)	DAX1 inh-2 5.8 | DAX1 inh confirm 5.8 | SF1 AF2mut Luc 3.0
COc1cc(-c2cnc3c(NC=O)cc(-c4ccc(C)cc4)cn23)cc(OC)c1OC	DAX1 inh-2 11 (no result: DAX1 inh-1) | DAX1 inh confirm 21 | SF1 AF2mut Luc inactive
CC1Cc2ccccc2N1C(=O)COC(=O)/C=C/c1ccc(F)cc1 (configuration not stated)	none
O=C(COc1ccc(Cl)cc1Br)NC(=O)NC1CCCC1	hgDAF12 agonist 13, DAX1 inh-2 8.0 | DAX1 inh confirm 7.9 | SF1 AF2mut Luc 5.3
Cc1ccc(OCC(=O)Nc2ccc(N(C)C)cc2)cc1	none
CCOC(=O)NC1CCc2cc(OC)c(OC)c(OC)c2-c2ccc(SC)c(=O)cc21 (configuration not stated)	DAX1 inh-2 5.0 | DAX1 inh confirm 13 | SF1 AF2mut Luc inactive
O=C(NCCc1cccc(Cl)c1)c1ccc2c(c1)OCO2	hcDAF-12 act 5.6, DAX1 inh-2 11 | DAX1 inh confirm 13 | SF1 AF2mut Luc 6.8
COCCNC(=O)c1nc2c(nnn2Cc2cc(C)ccc2C)c(=O)[nH]1	none
COc1ccc(C(CNC(=O)c2ccc(Cl)c(NC(=O)c3cccs3)c2)N2CCCC2)cc1 (configuration not stated)	DAX1 inh-2 4.8 | DAX1 inh confirm 3.9 | SF1 AF2mut Luc inactive
Cc1ccc(OCC(=O)Nc2ccon2)c([N+](=O)[O-])c1	DAX1 inh-2 5.3 | DAX1 inh confirm 6.5 | SF1 AF2mut Luc 3.7
COc1ccc(CCNCc2ccccc2N2CCCC2)cc1	none
